Screens: PubChem BioAssay, National Center for Advancing Translational Sciences (NCATS)
An excerpt weighted towards active compounds, which were near 10% of everything screened.
CtBP-E1A inh – blocks the CtBP interaction with E1A; activity change, % (no concentration beside the values); 0.49% of 340,000 active; AlphaScreen GST-E1A/His-CtBP binding, 1536-well; hits give low values; in the data active = activity change below about -65%; inconclusive = mostly about -30% to -63%
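In 5 uL wells, 23 nL compound meets equimolar GST-E1A and His-CtBP (5X stock 125 nM each) for 2 h, 37 °C. Beads (5X, 50 ug/mL) then 1 h, 37 °C, dark.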
Six1-Eya2 inh – blocks human Six1 binding to Eya2; Q15475+O00167; AlphaScreen GST-Six1/His-Eya2 binding, biochemical; hits give low values; activity change, % (test concentration not listed); 0.56% of 360,000 active; in the data active = activity change below about -65%; inconclusive = mostly about -30% to -63%
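Compounds are tested against tagged Six1 and Eya2 proteins bridged by glutathione donor and nickel acceptor beads; after a one-hour incubation at 37 °C without light, AlphaScreen emission is recorded.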
HP1b binding inh – blocks HP1-beta chromodomain binding to methylated histone tails; AlphaScreen HP1-beta / biotin-H3K9me3 peptide binding; 0.56% of 390,000 active; P83916; Potency, µM (doses to about 114 µM), usual class: inhibitors; note: nearly all actives have a fitted effect of over 70% in size
Target sequence (P83916 whole entry, looked up): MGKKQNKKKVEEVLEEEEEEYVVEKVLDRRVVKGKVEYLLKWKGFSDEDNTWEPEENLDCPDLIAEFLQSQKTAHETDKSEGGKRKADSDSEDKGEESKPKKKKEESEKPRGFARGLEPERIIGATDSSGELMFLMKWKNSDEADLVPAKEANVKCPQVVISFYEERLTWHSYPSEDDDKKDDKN
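AlphaScreen: HP1-beta (50 nM) preformed 30 min with biotin-H3(1-18)K9me3 peptide (50 nM) in PBS pH 7.4, 0.01% Tween-20. Compound added for 30 min at RT, then streptavidin donor/nickel chelate acceptor beads (10 ug/mL) for 30 min.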
BAZ2B inh – blocks human BAZ2B; Q9UIF8; AlphaScreen BAZ2B-H3K14Ac peptide displacement; Potency, µM (titrated, usually from 114 µM), most hits filed as inhibitors; 4.4% of 360,000 active; AID 504333; note: nearly all actives have a fitted effect of over 60% in size
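BAZ2B (50 nM) with biotin-H3(5-23)K14Ac peptide (50 nM) in PBS pH 7.4, 0.01% Tween-20, preformed 30 min, then compound 30 min at room temperature; top concentration 110uM. AlphaScreen streptavidin donor/nickel chelate acceptor beads (10 ug/mL final), 20 min dark, signal read.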
G9a inh – inhibitors of human histone lysine methyltransferase G9a. G9a H3K9 monomethylation, AlphaScreen, 2 h. Potency, µM (titrated, usually from 102 µM), hits mostly inhibitors. 8.8% of 350,000 active; note: nearly all actives have a fitted effect of over 75% in size
Target sequence (Q96KQ7 913-1193 limits assumed): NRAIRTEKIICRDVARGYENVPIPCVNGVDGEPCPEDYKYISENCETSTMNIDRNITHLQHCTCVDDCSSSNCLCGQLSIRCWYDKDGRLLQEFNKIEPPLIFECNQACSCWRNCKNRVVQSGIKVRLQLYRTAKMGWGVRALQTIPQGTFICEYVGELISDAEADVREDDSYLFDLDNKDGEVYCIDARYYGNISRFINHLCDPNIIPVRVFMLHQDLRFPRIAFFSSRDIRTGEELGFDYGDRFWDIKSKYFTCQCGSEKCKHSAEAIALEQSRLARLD
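AlphaScreen read-out: biotin-H3K9 peptide (500 nM) methylation by 20 nM enzyme with 20 uM SAM, 2 h at room temperature after 15 min compound preincubation; anti-monomethyl H3K9 antibody plus donor/acceptor beads, 10 min dark.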
JMJD2A Tudor inh – inhibitors of human JMJD2A Tudor domain | Potency, µM (titrated, usually from 114 µM), actives largely listed as inhibitors | 4.4% of 390,000 active | AlphaScreen JMJD2A-Tudor / H3K4me3 peptide binding; note: nearly all actives have a fitted effect of over 50% in size
ME-1 growth – reduces ME-1 leukemia cell proliferation; ME-1 cell proliferation, ATP luminescence, 48 h; 20% of 140 active; shares compounds with BAZ2B inh; Potency, µM (highest dose often 56.1 µM), hits mostly inhibitors
Hits are given with their value; ! = a repeat was not active; [ ] = another dose, or the depositor's remark. Unless noted, calls come from the whole dose curve; as a rule, active = well fitted curve in the direction sought with a large enough effect; inconclusive = small, poorly fitted or top-dose-only effect, or another doubt; inactive = no such curve, though single readings can be large; an effect the other way counts as inactive or inconclusive.

Screening Cc1ccc2c(c1)C1CN(C)CCC1N2C(=O)c1cccnc1Cl (centres undefined) returned CtBP-E1A inh inactive, Six1-Eya2 inh inactive, HP1b binding inh inactive, BAZ2B inh inactive and JMJD2A Tudor inh inactive.
For C[C@]12CC[C@H]3[C@@H](CC[C@@]45O[C@@H]4C(=O)C(C#N)C[C@]35C)[C@@H]1CC[C@@H]2O (some centres undefined) the results were G9a inh inactive[12.7 µM].
For CNC[C@H](O)c1ccc(O)c(OC)c1 the results were G9a inh inactive[21.5 µM].
`O=C(NCNC(=O)N[C@H]1C(=O)NC(=O)N1CO)N[C@H]1C(=O)NC(=O)N1CO` gave G9a inh inactive[21.5 µM].
`O=C1NC(=O)N(CCc2ccc(F)cc2)C(=O)/C1=C/c1cccs1` gave CtBP-E1A inh inactive, Six1-Eya2 inh inactive, HP1b binding inh inactive, BAZ2B inh inactive, G9a inh 3.16µM and JMJD2A Tudor inh 56.2µM.
Screening COc1ccc(OC)c(NC(=O)Cn2cc(C(=O)c3ccccc3F)c3ccccc32)c1 returned HP1b binding inh inactive, BAZ2B inh inactive, G9a inh inactive and JMJD2A Tudor inh inactive.
Screening CN(N=O)c1ccc(O)c(O)c1 returned G9a inh 0.5µM and ME-1 growth inactive.
Screening CN1CCN(c2ccc([N+](=O)[O-])c(N3CCCCC3)c2)CC1 returned CtBP-E1A inh inactive, Six1-Eya2 inh inactive, HP1b binding inh inactive, BAZ2B inh inconclusive, G9a inh 56.2µM and JMJD2A Tudor inh inactive.
`CN1CCc2nc(SCc3ccccc3Br)c(C#N)cc2C1` gave Six1-Eya2 inh inactive, HP1b binding inh inactive, BAZ2B inh inactive, G9a inh 17.8µM and JMJD2A Tudor inh inconclusive.
Screening Cc1cc(N2CCOCC2)ccc1/C=C1\C(=O)NC(=O)N(c2ccccc2)C1=O returned CtBP-E1A inh inactive, Six1-Eya2 inh inactive, HP1b binding inh inactive, BAZ2B inh inconclusive, G9a inh inactive[12.7 µM] and JMJD2A Tudor inh inactive.
`O=C(O)CCCCC1SCC2NC(=O)NC21` (centres undefined) gave CtBP-E1A inh inactive, Six1-Eya2 inh inactive, HP1b binding inh inconclusive, BAZ2B inh 0.79µM, G9a inh 7.9µM!, JMJD2A Tudor inh 11µM and ME-1 growth inactive.
Screening CN1CC(C(=O)c2cccs2)C(c2ccc(Cl)cc2)C1 (centres undefined) returned CtBP-E1A inh inactive, Six1-Eya2 inh inactive, HP1b binding inh inactive, BAZ2B inh inactive, G9a inh inactive and JMJD2A Tudor inh inactive.
For C=CCC1(C(C)CCC)C(=O)N=C(S)NC1=O (centres undefined) the results were G9a inh inactive.
`O=C(CCS(=O)NCc1ccccc1)NCc1ccccc1` (centres undefined) gave BAZ2B inh inactive and G9a inh 17.8µM.
CN1Cc2ccccc2[C@@H]2c3cccc4[nH]cc(c34)C[C@H]21 was read as G9a inh 13µM and ME-1 growth 11µM.
`Brc1c(Br)c(Br)c2n[nH]nc2c1Br` gave G9a inh inactive.
Screening CCOc1cccc(CNCCc2c(C)[nH]c3ccc(OC(F)(F)F)cc23)c1O returned Six1-Eya2 inh inactive, HP1b binding inh inconclusive, BAZ2B inh 35µM, G9a inh 10µM and JMJD2A Tudor inh 40µM.
`CC1CCN(C(CC(=O)c2ccccc2)C(=O)c2ccccc2)CC1` (centres undefined) gave CtBP-E1A inh inactive, Six1-Eya2 inh inactive, HP1b binding inh inconclusive and JMJD2A Tudor inh 20µM.
For CC[n+]1c(-c2ccccc2)c2cc(N)ccc2c2ccc(N)cc21 the results were CtBP-E1A inh inactive, Six1-Eya2 inh inconclusive, HP1b binding inh inconclusive, G9a inh 13µM, JMJD2A Tudor inh inconclusive and ME-1 growth 10µM.
Screening CC[C@@H](CO)Nc1nc(NCc2ccccc2)c2ncn(C(C)C)c2n1 returned G9a inh inactive.
